Compound activity from PubChem BioAssay.
eIF4H inh – inhibitors of RNA binding by human eIF4H; Q15056; eIF4H fluorescence polarization binding assay; inhibition, % at 35 µM; hit rate 0.94% among 290,000; AID 2012;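 also: calls also rest on retests at 20 µM and on dose response follow-up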
ABCB6 inh 2 – inhibitors of human ABC transporter ABCB6; AID 602162; K562-ABCB6 porphyrin accumulation, flow cytometry, 1 h; hits give low values; hit rate 0.19% among 360,000; fluorescence ratio to DMSO, % at 10 µM;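 active = fluorescence ratio to DMSO below 75%, the collection mean minus 3 SD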;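 also: signal is porphyrin accumulated inside mitochondria; 100% equals median channel fluorescence of DMSO control wells; lower ratio means ABCB6 inhibition with less porphyrin fluorescence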
MLLE-PAM2 inh – blocks PAM2 peptide binding to the PABP1 MLLE domain; inhibition, % at 20 µM; P11940; GST-MLLE / FITC-PAM2 fluorescence polarization; hit rate 0.36% among 360,000; AID 588489; in the data active = inhibition above about 35%, passing the limit was not always enough;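 also: plate controls were DMSO wells with GST-MLLE for no effect and wells lacking GST-MLLE protein for full effect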
AI-2 QS mod – modulators of Vibrio harveyi AI-2 quorum sensing system. AID 2094. Vibrio harveyi JMH597 AI-2 luminescence/OD600 ratio, 9 h; hits give low values; strain lacks LuxN and CqsS sensors; 0 = neutral-control median. hit rate 0.4% among 300,000. activity change, % at 7.5 µM; in the data active = activity change below about -75%, passing the limit was not always enough;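 also: luminescence divided by OD600 gain over 9 h not by final OD600 alone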
PHOSPHO1 block – PHOSPHO1 (human) inhibition. hit rate 1.1% among 290,000. inhibition, % at 13.3 µM. recombinant PHOSPHO1, absorbance phosphatase assay. AID 1565; in the data active = inhibition above about 60%
Target sequence (Q8TCT1 whole entry, looked up): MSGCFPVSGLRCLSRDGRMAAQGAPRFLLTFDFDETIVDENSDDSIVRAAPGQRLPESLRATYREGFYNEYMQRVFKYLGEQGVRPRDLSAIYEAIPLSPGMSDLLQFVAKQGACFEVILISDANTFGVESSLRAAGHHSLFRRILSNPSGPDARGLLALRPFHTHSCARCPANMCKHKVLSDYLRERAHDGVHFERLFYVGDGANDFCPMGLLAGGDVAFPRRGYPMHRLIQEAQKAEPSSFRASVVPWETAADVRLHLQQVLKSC
PABP FP inh – blocks human PABP binding to poly(A) RNA; P11940; fluorescence polarization; calls only at 35 µM; hit rate 1% among 290,000; AID 2014;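 also: calls also rest on retests at 20 µM and on dose response follow-up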
Active calls of the source: *; i = inactive; ? = inconclusive; nt = not tested or not shown; + = active, no number. In the library only some 2.6% were active in any assay of this set; here they are far more common. Unless noted, no rule for the calls is given here.

SMILES	eIF4H inh	ABCB6 inh 2	MLLE-PAM2 inh	AI-2 QS mod	PHOSPHO1 block	PABP FP inh
CCN(CC(=O)Nc1cc(Cl)ccc1C)C(=O)c1ccc(=O)n(Cc2ccccc2)n1	-1	102	3	12	62*	i
CN(CCCn1ccc(NC(=O)OCc2ccccc2)nc1=O)CCc1ccccn1	nt	104	-14	nt	nt	nt
Cc1nonc1C(=O)N/N=C/c1ccc([N+](=O)[O-])o1	89*	101	0	-96*	25	+
CC(C)C1Cc2c(C#N)c(N)sc(=S)c2CO1 (stereo not given)	?	91	30	-7	89*	?
Nc1nnc(SCCN2C(=O)c3ccccc3C2=O)s1	-8	96	-5	24	1	i
O=C(CSc1ccc(-c2ccco2)nn1)c1ccccc1	101*	99	28	-2	-1	+
O=S(=O)(NCCSc1ccc(Cl)cc1)c1ccc(F)cc1	-6	95	5	-56	41	i
CCCCN(Cc1ccco1)S(=O)(=O)c1c[nH]c(C(=O)OC)c1	-9	97	9	12	27	i
Cc1c(Cl)c(-c2n[nH]c(=S)n2Cc2ccco2)nn1C	-2	94	-3	-2	80*	i
COc1ccc(C(=O)NN(C)c2nc(-c3ccccc3)nnc2C(F)(F)F)cc1	-4	100	-6	-14	1	i
CCOC(=O)C(C)On1c(-c2ccc(Cl)cc2)nc2ccc([N+](=O)[O-])cc21 (stereo not given)	2	102	1	26	102*	i
CCNC(=O)C1(C)CCN(Cc2csc(-c3ccccc3)n2)C1 (stereo not given)	nt	97	-1	nt	nt	nt
COc1cc([N+](=O)[O-])ccc1NC(=O)COC(=O)C=C(C)C	-2	101	0	-23	10	i
Cc1c(NC(=O)CSc2nnc(-c3ccccc3F)o2)c(=O)n(-c2ccccc2)n1C	nt	80	-3	nt	nt	nt
N#C/C(=C\c1ccc(-c2ccccc2C(=O)O)o1)c1nc2ccccc2[nH]1	79	106	-126	6	40	+
COc1ccc2c(c1[N+](=O)[O-])CCC/C2=N/OC(=O)c1cccc2ccccc12	-2	104	0	17	78*	i
O=C(c1cnc(Cc2c[nH]c3ccccc23)c(I)c1)N1CCOCC1	nt	99	-23	nt	nt	nt
CC(C)(C)C1=CC=C(C(C)(C)C)C(=O)C1=O	-4	nt	nt	9	67*	i
CN1OC[C@@H]2CN(S(=O)(=O)c3cccc4ccccc34)[C@H](c3ccc(-c4ccccc4)cc3)C[C@@H]21	nt	91	-14	nt	nt	nt
Cc1ccc(C(=O)O)cc1NS(=O)(=O)c1ccc2c(c1)oc(=O)n2C	77	105	-2	6	28	+
Cc1ccc(-c2ccccc2)n1-c1ccc(C(=O)O)cc1	2	95	4	44	0	i
COc1ccc(C(=O)NCCSCc2ccc(C)cc2)cc1	5	106	-1	12	50	i
O=C(OCc1cnc(Cl)s1)c1ccccc1Cl	-8	90	-1	-3	12	i
COc1ccc(NC(=S)NNC(=O)c2ccccc2OC(F)F)cc1	12	97	15	15	73*	i
CCCCNC(=O)c1onc(CSc2ccc(F)cc2)c1C(=O)O	6	99	-5	18	3	i
SMILES	eIF4H inh	ABCB6 inh 2	MLLE-PAM2 inh	AI-2 QS mod	PHOSPHO1 block	PABP FP inh
Cc1cc(-c2n[nH]c(=S)n2/N=C/C=C/c2ccccc2)n[nH]1	1	65*	-20	27	49	i
C/C(CC(=O)Nc1ccccn1)=N\NC(=O)C(=O)Nc1ccccc1C	14	105	0	12	-5	i
CC(C)Cn1c(-c2ccco2)n[nH]c1=S	-2	101	-7	16	80*	i
Cn1cccc1/C=C1\SC(=O)N(c2ccc(O)cc2)C1=O	0.7*	99	17	-9	-5	+
Fc1cccc(Cl)c1CSc1nnc(CNc2ccccc2)o1	-9	91	-8	-3	22	i
COc1ccc2[nH]c3c(=O)n(CCCCC(=O)NCCN4CCCC4)c(=S)[nH]c3c2c1	12	106	19	22	102*	i
O=C(O)c1cccc(-c2ccc3c(c2)OCO3)c1	-11	99	3	34	nt	i
CCCCCCCCN1C(=O)[C@H](CC(=O)NCCCOC)C[C@@]2(C(=O)OC)CCCCC=C12	nt	91	nt	nt	nt	nt
Cc1c(C(=O)NCc2ccccc2C(F)(F)F)sc(=O)n1Cc1ccc(Cl)c(Cl)c1	nt	96	-4	nt	nt	nt
NC(=O)c1ccc(NC(=O)COc2ccc(-n3cnnn3)cc2)cc1	nt	97	-29	nt	nt	nt
CCCCN(C=O)c1c(CC)nc2ccc(C(=O)N(C)Cc3ccco3)cn12	nt	97	0	nt	nt	nt
CC[n+]1c(/C=C/c2ccc(OC)c(OC)c2)ccc2ccccc21	1	178	-141	13	14	+
COC(=O)C1=C(C)N(Cc2ccccc2)C(=NCC2CC2)N[C@H]1c1ccccc1	nt	110	-78	nt	nt	nt
Cc1cccc(C)c1-n1nnnc1-c1nc2cc3ccccc3cc2[nH]c1=O	nt	138	nt	nt	nt	nt
c1ccc(-c2cnnc(SCc3cn4cccnc4n3)n2)cc1	-12	112	28	4	76*	i
N#Cc1ccccc1NC(=S)NC(=O)c1cccs1	-23	98	22	33	10	i
OC[C@@H]1CN(Cc2cccs2)C[C@H](n2cnc3c(N4CCCC4)ncnc32)O1	nt	126	1	nt	nt	nt
Cc1ccc(Sc2ncccc2C(=O)O)cc1	-5	97	-11	-80*	-6	i
CC(OC(=O)c1ccc2c(=O)n3c(nc2c1)CCC3)C(N)=O (stereo not given)	4.5*	97	-13	1	6	+
O=C(CCn1c(=O)sc2ccccc21)Nc1nc2ccccc2s1	-3	107	2	13	10	i
N=C1/C(=C/c2ccc(-c3cccc(C(=O)O)c3)o2)C(=O)N=C2SC=C(c3ccccc3)N12	52*	99	-81	33	-66	+
O=C(O)c1ccccc1SC1CC(=O)N(c2ccc3c(c2)OCO3)C1=O (stereo not given)	33	99	38*	16	-10	i
CCC(C)c1ccc(NC(=O)COc2c(F)c(F)c(C(F)(F)F)c(F)c2F)cc1 (stereo not given)	+	101	-7	42	-16	+
CC(C(=O)Nc1nncs1)N1C(=O)C2C3C=CC(C3)C2C1=O (stereo not given)	?	107	3	17	23	+
CC1C(=O)N(Cc2cn(CC3CCCCC3)nn2)CCS(=O)(=O)N1Cc1ccc(-c2cccc(CO)c2)cc1 (stereo not given)	nt	93	-13	nt	nt	nt
c1ccc(COC2CCCN(Cc3nc(-c4cccs4)no3)C2)nc1 (stereo not given)	-1	102	40*	22	24	i
CCOC(=O)c1c(S(=O)(=O)NCC2CCN(Cc3cccc(F)c3)CC2)c(C)n(C)c1C	-9	103	-2	15	65*	i
CCCC1Nc2ccc(C(=O)O)cc2C2C=CCC12 (stereo not given)	96	96	28	3	8	i
